Experimental findings from PubChem BioAssay (NCATS) are described below.

Results filed as inconclusive are left out. Unmarked numbers belong to inactive results. Calls follow the shape of the dose curve; as a rule, active = well fitted inhibition curve with a large enough effect; inconclusive = small, poorly fitted or top-dose-only effect; inactive = flat fitted curve, though single readings scatter.
% is scaled to controls: 0 for no effect and ±100 for the full control effect.

Sequence of Ubiquitin carboxyl-terminal hydrolase 1 (Homo sapiens) (O94782 whole entry, looked up): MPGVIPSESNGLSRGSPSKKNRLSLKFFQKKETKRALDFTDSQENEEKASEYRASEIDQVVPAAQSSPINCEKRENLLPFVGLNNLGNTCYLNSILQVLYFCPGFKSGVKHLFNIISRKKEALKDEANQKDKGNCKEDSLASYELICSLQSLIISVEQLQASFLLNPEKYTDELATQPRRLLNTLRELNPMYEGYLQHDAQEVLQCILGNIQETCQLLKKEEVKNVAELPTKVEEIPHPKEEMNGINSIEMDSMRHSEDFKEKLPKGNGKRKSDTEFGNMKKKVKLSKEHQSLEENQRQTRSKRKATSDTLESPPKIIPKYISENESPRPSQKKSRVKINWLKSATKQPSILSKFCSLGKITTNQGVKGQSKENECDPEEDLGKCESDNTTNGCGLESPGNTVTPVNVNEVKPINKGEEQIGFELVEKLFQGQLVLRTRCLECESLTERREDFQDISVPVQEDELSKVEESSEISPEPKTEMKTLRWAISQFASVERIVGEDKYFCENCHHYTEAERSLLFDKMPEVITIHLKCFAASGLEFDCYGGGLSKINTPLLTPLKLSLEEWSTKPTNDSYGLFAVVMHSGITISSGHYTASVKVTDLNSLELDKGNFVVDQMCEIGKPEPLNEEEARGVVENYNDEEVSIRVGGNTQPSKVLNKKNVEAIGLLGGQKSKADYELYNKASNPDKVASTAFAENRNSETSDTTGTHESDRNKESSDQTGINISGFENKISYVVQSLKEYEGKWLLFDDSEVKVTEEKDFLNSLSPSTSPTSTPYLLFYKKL

The assay addresses Ubiquitin carboxyl-terminal hydrolase 1 (Homo sapiens) (UniProt O94782). In words: Inhibitors of USP1/UAF1: Pilot qHTS (AID 504865).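 Also: rhodamine fluorescence freed from ubiquitin-rhodamine substrate followed over time; top concentration of the series differs between compounds; nearly all actives have a fitted effect of over 35% in size.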 The conditions noted are these: purified USP1/UAF1, Ub-rhodamine cleavage fluorescence; series mostly up to 114 µM; activity change, negative = inhibition: at the top concentration. A digest of the protocol: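 USP1/UAF1 complex at 1 nM preincubated 15 min at room temperature with compound, then Ub-Rho substrate added at 150 nM final. Fluorescence (480/540 nm) read kinetically in 50 mM HEPES pH 7.8, 0.5 mM EDTA, 1 mM TCEP, 0.1 mg/ml BSA, 0.01% Tween-20.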
(In general: Quantitative high-throughput screening tests each substance at several concentrations.)
Take `NCC1O[C@H](O[C@@H]2C(O)[C@H](O[C@H]3OC(CO)C(O)C(N)C3O)[C@@H](N)C[C@H]2N)[C@@H](N)CC1O` (stereo partly drawn): the “activity change, negative = inhibition” value is -3.66%.

For `CS(C)(=O)=O`, the “activity change, negative = inhibition” value is -7.25%.

For `OC1C=C2CCN3Cc4cc5c(cc4C(C1O)C23)OCO5` (stereo not drawn), the “activity change, negative = inhibition” value is -6.74%.

As to `COc1ccc(-c2c(O)c3c(OC)c4c(cc3oc2=O)OC(C)(C)CC4)cc1`, the “activity change, negative = inhibition” value was -13.5%.

With `COc1ccc2c3c1OC1CC(O)C=C[C@@]31CCN(C)C2` (stereo partly drawn), the “activity change, negative = inhibition” value is -3.44%.

For the compound `C[N+]1(C)C2CC(OC(=O)C(CO)c3ccccc3)CC1C1OC12` (stereo not drawn), the “activity change, negative = inhibition” value is -6.98%.

With `COc1cc(C2c3cc4c(cc3C(OC3OC5COC(C)O[C@@H]5C(O)C3O)C3COC(=O)C23)OCO4)cc(OC)c1O` (stereo partly drawn), the “activity change, negative = inhibition” value was -6.74%.

`CNC1C(O)C2OC3OC(C)CC(=O)[C@@]3(O)O[C@H]2[C@H](NC)C1O` (stereo partly drawn): the “activity change, negative = inhibition” value was -10.3%.

On to `COC1=CC(=O)C=C(OC)C1=O`, for which the “activity change, negative = inhibition” value is -6.39% [at 54.9 µM].

For `CNCC(O)c1cccc(O)c1` (stereo not drawn), the “activity change, negative = inhibition” value is -6.61%.

Turning to `CNC1C(O)C(O[C@H]2C(O)[C@@H](OC3OC(CN)=CCC3N)[C@H](N)C[C@@H]2N)OC[C@]1(C)O` (stereo partly drawn), the “activity change, negative = inhibition” value was -9.09%.

Turning to `COC(=O)CC1[C@@]2(C)C[C@@]34OC5(C)OC6(CC[C@@]7(C)C(c8ccoc8)OC(=O)C(C(C)=O)C7[C@]6(O5)C(O)[C@@]3(O)C2O)[C@]14C` (stereo partly drawn), the “activity change, negative = inhibition” value was -12.2%.

For the compound `NC(N)=Nc1nc(CSCC/C(N)=N\S(N)(=O)=O)cs1`, the “activity change, negative = inhibition” value was -6.94%.

With `CCCN1CC(CSC)C[C@H]2c3cccc4[nH]cc(c34)C[C@H]21` (stereo partly drawn), the “activity change, negative = inhibition” value is -13.4%.

For `C[C@]12CCC(=O)C=C1CCC1C2C(O)C[C@]2(C)C1CC[C@]2(O)C(=O)COC(=O)CCC(=O)O` (stereo partly drawn), the “activity change, negative = inhibition” value was -2.38%.

Turning to `Oc1ccc2c(c1)OCC1c3cc4c(cc3OC21)OCO4` (stereo not drawn), the “activity change, negative = inhibition” value is -8.7%.

As to `CC1C(NC(=O)/C(=N/OC(C)(C)C(=O)O)c2csc(N)n2)C(=O)N1S(=O)(=O)O` (stereo not drawn), the “activity change, negative = inhibition” value is -5.48%.

As to `Cc1nnc(SCC2=C(C(=O)O)N3C(=O)C(NC(=O)Cn4cnnn4)[C@@H]3SC2)s1` (stereo partly drawn), the “activity change, negative = inhibition” value was -7.94%.
